# Test results taken from PubChem BioAssay.
# For some assays here: Potency and affinity values are given separately. The source made the active and inactive calls. Unless noted, no rule for the calls is given here.
# Experiments:
# [1] = biological target: Cell division control protein 42 homolog (Homo sapiens) (UniProt P60953); assay: activated mutant Cdc42 GTP-binding inhibitors, dose response, biochemical, multiplex bead flow cytometry, Bodipy-FL-GTP (AID 1333;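 active = fitted half-maximal concentration within the tested dose range, moderate curve steepness, a statistically real signal drop, and little compound fluorescence or tag-binding interference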)
# Sequence of Cell division control protein 42 homolog (Homo sapiens) (P60953 whole entry, looked up): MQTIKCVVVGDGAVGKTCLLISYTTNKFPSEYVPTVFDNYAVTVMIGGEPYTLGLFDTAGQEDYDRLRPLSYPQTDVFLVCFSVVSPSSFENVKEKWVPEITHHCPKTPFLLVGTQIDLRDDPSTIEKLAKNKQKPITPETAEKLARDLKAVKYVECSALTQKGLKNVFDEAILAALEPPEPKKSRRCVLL
# [2] = biological target: Cell division control protein 42 homolog (Homo sapiens) (UniProt P60953); assay: wildtype Cdc42 GTP-binding inhibitors, dose response, biochemical, multiplex bead flow cytometry, Bodipy-FL-GTP (AID 1334;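 active = fitted half-maximal concentration within the tested range, moderate curve steepness, significant signal drop, and little compound fluorescence or bead-linkage interference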); details: bead-based flow cytometry, Bodipy-FL-GTP binding to GST-Cdc42; at 100 µM (top of the series) unless noted
# [3] = system: Ras-related protein Rab-7a (dog), GTP binding; assay: Rab7 GTP binding inhibitors, potency, dose response, biochemical, wildtype, multiplex bead flow cytometry (AID 1336)
# [4] = biological target: GTPase HRas (Homo sapiens) (UniProt P01112); assay: inhibitors of GTP binding to wildtype Ras, dose response, biochemical, multiplex bead flow cytometry (AID 1335;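 active = fitted half-maximal concentration within 10 nM to 100 µM, steepness 0.5 to 2, significant signal drop, low assay interference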); details: bead-based flow cytometry, Bodipy-GTP binding to GST-Ras; at 100 µM (top of the series) unless noted
# Sequence of GTPase HRas (Homo sapiens) (P01112 whole entry, looked up): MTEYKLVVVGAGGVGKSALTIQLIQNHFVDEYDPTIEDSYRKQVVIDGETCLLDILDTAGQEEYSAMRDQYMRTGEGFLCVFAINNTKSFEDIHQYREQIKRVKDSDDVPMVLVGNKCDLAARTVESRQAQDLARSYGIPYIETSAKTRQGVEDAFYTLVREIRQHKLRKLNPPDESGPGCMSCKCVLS
# [5] = biological target: Ras-related C3 botulinum toxin substrate 1 (Homo sapiens) (UniProt P63000); assay: wildtype Rac1 GTP binding inhibitors, dose response, biochemical, multiplex bead flow cytometry (AID 1340;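 active = dose curve with midpoint inside tested range, moderate steepness, plateau gap beyond fit error, low compound glow and bead-link interference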); details: GST-Rac1 beads, Bodipy-FL-GTP binding; at 100 µM (top of the series) unless noted
# [6] = biological target: GTPase HRas (Homo sapiens) (UniProt P01112); assay: activated Ras mutant GTP binding inhibitors, dose response, biochemical, multiplex bead flow cytometry (AID 1341;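 active = dose-response curve with midpoint inside the tested range, moderate steepness, significant amplitude and little compound fluorescence or bead-attachment interference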;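 also: GST-tagged constitutively activated Ras mutant immobilized on beads and multiplexed with other GTPases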)
# [7] = RPL19A-GFP modulators, yeast TOR pathway, confirmation, cell-based, S. cerevisiae, flow cytometry, cherry picks, mother/daughter gates (AID 2270;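 active = GFP response below 50% of the DMSO control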); details: S. cerevisiae RPL19A-GFP strain, 3 h, at 10 µM, stronger effect = lower value, 100 = same GFP as DMSO wells
# [8] = LAP4-GFP expression modulators in yeast, confirmation, cell-based, cherry picks, flow cytometry, mother/daughter gates (AID 2271;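 active = GFP response above 150% of the DMSO control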;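 also: ratio of sample to DMSO plate mean so 100% equals DMSO level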); details: S. cerevisiae LAP4-GFP strain, 3 h, at 10 µM, stronger effect = higher value, 100 means same as DMSO control
# [9] = modulators of MEP2-GFP levels in yeast, confirmation, S. cerevisiae, flow cytometry GFP, cherry picks (AID 2272;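 active = GFP response above 150% of the DMSO control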;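 also: ratio of well signal to plate DMSO mean so 100% equals DMSO level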); details: S. cerevisiae MEP2-GFP strain, 3 h, at 10 µM, stronger effect = higher value
# [10] = AGP1-GFP expression modulators, hit retest, confirmation, cell-based, flow cytometry, S. cerevisiae, cherry picks (AID 2273;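 active = GFP response above 150% of the DMSO level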;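 also: median GFP channel fluorescence over the whole cell population gate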); details: S. cerevisiae AGP1-GFP strain, 3 h, at 10 µM
# [11] = modulators of CIT2-GFP expression in yeast, confirmation, S. cerevisiae, GFP fusion, cherry picks, mother/daughter gates (AID 2274;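 active = GFP response above 150% of the DMSO level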); details: S. cerevisiae CIT2-GFP strain, flow cytometry, 3 h, at 10 µM, stronger effect = higher value
# [12] = measured here: daughter cell gate
# [13] = measured here: mother cell gate
smiles,measurement,setting,value
Cc1cc(NC(=O)CSc2nc(-c3ccccc3)c(C#N)c(=O)[nH]2)no1,outcome,[1],inactive
same,"fluorescence, percent of control (lower = inhibition)",[2],45.4%
same,outcome,[3],inactive
CCOC(=O)c1c(NC(=O)C(=O)N/N=C/c2ccc(O)c(OC)c2)sc2c1CCCCC2,outcome,[1],inactive
same,"GTP binding, percent of control",[4],64.6%
same,outcome,[3],inactive
same,"GTP binding signal, raw median fluorescence (lower = inhibition) (MCF (arbitrary fluorescence units))",[5],184
same,outcome,[6],inactive
COc1cc(/C=N\NC(=O)c2sc(N)nc2C)cc(OC)c1OC,outcome,[1],inactive
same,"fluorescence, percent of control (lower = inhibition)",[2],39.4%
same,"GTP binding, percent of control",[4],51.7%
same,outcome,[3],inactive
same,outcome,[6],inactive
CN1C(=O)N(C)c2ccc(C=O)c3cccc1c23,outcome,[1],inactive
same,"fluorescence, percent of control (lower = inhibition)",[2],36.5%
same,"GTP binding, percent of control",[4],82.8%
same,outcome,[3],inactive
same,outcome,[6],inactive
CCn1cc(C=C2C(=O)c3ccccc3C2=O)c2ccccc21,outcome,[1],inactive
same,"fluorescence, percent of control (lower = inhibition)",[2],40.2%
same,outcome,[3],inactive
same,"GTP binding signal, raw median fluorescence (lower = inhibition) (MCF (arbitrary fluorescence units))",[5],161
same,outcome,[6],inactive
CCN1C(c2ccccc2)=C(c2ccccc2)S/C1=C/C=C1\SC(=S)N(C)C1=O,outcome,[1],inactive
same,"fluorescence, percent of control (lower = inhibition)",[2],41.8%
same,outcome,[3],inactive
same,"GTP binding signal, raw median fluorescence (lower = inhibition) (MCF (arbitrary fluorescence units))",[5],167
same,outcome,[6],inactive
O=C(Nc1ccccc1)C1=C(c2ccccc2)S(=O)(=O)CCS1(=O)=O,"fluorescence, percent of control (lower = inhibition)",[2],21.5%
same,"GTP binding, percent of control",[4],72.8%
same,outcome,[3],inactive
same,"GTP binding signal, raw median fluorescence (lower = inhibition) (MCF (arbitrary fluorescence units))",[5],217
same,outcome,[6],inactive
O=C(C#CC1CCCCC1)c1ccc([N+](=O)[O-])cc1,"fluorescence, percent of control (lower = inhibition)",[2],33%
same,"GTP binding, percent of control",[4],177%
same,outcome,[3],inactive
same,"GTP binding signal, raw median fluorescence (lower = inhibition) (MCF (arbitrary fluorescence units))",[5],45.6
same,outcome,[6],inactive
NC(N)=NS(=O)(=O)c1ccc(NC(=S)NC(=O)c2ccc3c(c2)OCO3)cc1,outcome,[1],inactive
same,"fluorescence, percent of control (lower = inhibition)",[2],44.3%
same,"GTP binding, percent of control",[4],97.7%
same,outcome,[3],inactive
same,outcome,[6],inactive
Cc1ccc(-n2c(-c3cnccn3)n[nH]c2=S)c(Br)c1,"fluorescence, percent of control (lower = inhibition)",[2],23.2%
same,"GTP binding, percent of control",[4],60.1%
same,outcome,[3],inactive
same,"GTP binding signal, raw median fluorescence (lower = inhibition) (MCF (arbitrary fluorescence units))",[5],190
same,outcome,[6],inactive
CCOC(=O)Cn1nnnc1C(C(C)C)N(Cc1cccs1)Cc1cc2cc(C)ccc2[nH]c1=O (stereo not drawn),outcome,[1],inactive
same,"GTP binding, percent of control",[4],181%
same,outcome,[3],inactive
same,"GTP binding signal, raw median fluorescence (lower = inhibition) (MCF (arbitrary fluorescence units))",[5],181
same,outcome,[6],inactive
O=C(O)c1cn(CCOc2ccccc2)c2ccccc12,outcome,[1],inactive
same,"fluorescence, percent of control (lower = inhibition)",[2],76.5%
same,"GTP binding, percent of control",[4],92.7%
same,outcome,[3],inactive
same,outcome,[6],inactive
CCOC(=O)c1nc(Nc2ccc(C(C)=O)cc2)c2ccccc2n1,outcome,[1],inactive
same,"fluorescence, percent of control (lower = inhibition)",[2],36%
same,"GTP binding, percent of control",[4],80.4%
same,outcome,[3],inactive
same,outcome,[6],inactive
Cc1ccc(-n2c(=O)cc(N3CCc4ccccc4C3)[nH]c2=O)cc1,outcome,[1],inactive
same,"fluorescence, percent of control (lower = inhibition)",[2],58.7%
same,outcome,[3],inactive
same,"GTP binding signal, raw median fluorescence (lower = inhibition) (MCF (arbitrary fluorescence units))",[5],251
same,outcome,[6],inactive
CCS(=O)(=O)N1N=C(c2cccc(NS(C)(=O)=O)c2)CC1c1ccc(C)cc1 (stereo not drawn),outcome,[1],inactive
same,outcome,[3],inactive
same,"GTP binding signal, raw median fluorescence (lower = inhibition) (MCF (arbitrary fluorescence units))",[5],230
same,outcome,[6],inactive
same,GFP response vs DMSO,[7],100% (inactive)
same,GFP response vs DMSO,[7]; [12],99.1%
same,GFP response vs DMSO,[7]; [13],101%
same,GFP response relative to DMSO,[8],101% (inactive)
same,GFP response relative to DMSO,[8]; measured here: daughter cell gate response,97.5%
same,GFP response relative to DMSO,[8]; measured here: mother cell gate response,100%
same,GFP response vs DMSO,[9],116% (inactive)
same,"GFP response, % of DMSO",[10],104% (inactive)
same,"GFP response, % of DMSO",[11],108% (inactive)
same,"GFP response, % of DMSO",[11]; [12],105%
same,"GFP response, % of DMSO",[11]; [13],108%
